High-throughput results (PubChem BioAssay)
RORg inh = ROR gamma (mouse) transcription inhibition. Potency, µM (doses to about 53.6 µM), for the others: at the top dose activity change, negative = inhibition, usual class: inhibitors. AID 2551. actives 5.4% (n = 310,000). Drosophila S2 Gal4-RORgamma UAS-luciferase reporter, 20 h; further: nearly all actives have a fitted effect of over 60% in size
Target sequence (P51450 whole entry, looked up, the tested form may be a part): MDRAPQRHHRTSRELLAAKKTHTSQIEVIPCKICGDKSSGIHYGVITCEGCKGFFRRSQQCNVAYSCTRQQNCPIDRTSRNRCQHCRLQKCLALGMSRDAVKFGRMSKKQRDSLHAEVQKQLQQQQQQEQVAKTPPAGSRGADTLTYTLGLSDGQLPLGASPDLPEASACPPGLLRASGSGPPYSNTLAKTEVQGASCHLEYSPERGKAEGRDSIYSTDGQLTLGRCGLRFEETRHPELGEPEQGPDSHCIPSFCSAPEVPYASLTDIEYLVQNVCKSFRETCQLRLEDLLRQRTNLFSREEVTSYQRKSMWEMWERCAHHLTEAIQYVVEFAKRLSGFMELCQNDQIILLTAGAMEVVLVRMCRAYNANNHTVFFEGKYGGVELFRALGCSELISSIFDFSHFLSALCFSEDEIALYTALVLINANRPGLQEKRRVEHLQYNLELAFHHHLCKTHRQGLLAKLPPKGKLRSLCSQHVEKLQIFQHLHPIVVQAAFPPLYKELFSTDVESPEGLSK
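ROR gamma transcriptional activity was tracked as Gal4-UAS luciferase output in stably transfected Drosophila Schneider cells, with compound added 1 hr before 700 uM copper sulfate induction and a 20 hr ambient-temperature incubation.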
ELG1 DNA repair = blocks ELG1-dependent DNA repair in HEK293T cells; HEK293T ELG1-luciferase reporter, luminescence, 16 h; DNA damage induced by 5-fluorouridine; Potency, µM (series often up to 46.1 µM), without a hit: at the top dose activity change, negative = inhibition, hits mostly inhibitors; actives 2.3% (n = 330,000); AID 504467; further: nearly all actives have a fitted effect of over 55% in size
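Overnight (16 hr) co-exposure of 2,000 cells/well to 5-fluorouridine and compound at 37 °C preceded detection. Luciferase was quantified via ONE-Glo luminescence; loss of signal denotes inhibition.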
TDP1 cell noCPT = qHTS for Inhibitors of human tyrosyl-DNA phosphodiesterase 1 (TDP1): qHTS in cells in absence of CPT. actives 15% (n = 420,000). AID 686978, 2013. Potency, µM (top dose mostly 46.2 µM), without a hit: at the top dose activity change, negative = growth inhibition, hits mostly inhibitors. DT40 Tdp1-/- hTDP1 cells, no CPT, ATP luminescence, 48 h; further: nearly all actives have a fitted effect of over 55% in size
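Growth kinetics read by CellTiter-Glo luminescence after ≥48 hr at 37 °C. Cells: DT40 Tdp1-/- stably carrying human TDP1, 400 per well, compound exposure in the absence of CPT (DMSO vehicle).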
TDP1 cell CPT = DT40-hTDP1 cell growth loss with CPT; chicken DT40 Tdp1-/-;hTDP1 cells + 20 nM CPT, ATP luminescence, 48 h; Potency, µM (highest dose often 46.2 µM), without a hit: at the top dose activity change, negative = growth inhibition, most hits filed as inhibitors; actives 12% (n = 420,000); AID 686979; further: nearly all actives have a fitted effect of over 55% in size
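Chicken DT40 Tdp1-/- cells complemented with human TDP1, 400 cells/well, exposed to compounds plus 20 nM camptothecin for at least 48 h at 37 C; viability read as ATP content by CellTiter-Glo luminescence.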
VP16 counter = inhibits Gal4-VP16 luciferase reporter, ROR gamma counter-screen; AID 2546; Drosophila S2 Gal4-VP16 UAS-luciferase, luminescence, 20 h; actives 3.5% (n = 310,000); Potency, µM (titrated, usually from 53.6 µM), for the others: at the highest dose activity, negative = inhibition, usual class: inhibitors;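 further: Gal4-VP16 expression switched on by copper sulfate through the metallothionein promoter; nearly all actives have a fitted effect of over 50% in size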
12-LOX inh = inhibitors of human 12S-lipoxygenase ALOX12; actives 1.1% (n = 580,000); purified 12hLO, xylenol orange hydroperoxide absorbance; Potency, µM (highest dose often 108 µM), for the others: at the highest dose activity change, negative = inhibition, usual class: inhibitors; P18054
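Hydroperoxide product was detected by ferrous iron/xylenol orange as the 573 to 405 nm absorbance ratio. Arachidonic acid at 40 uM (final) was turned over for 30 min at room temperature by 150 nM human 12hLO, pH 7.0 Hepes buffer, after 15 min compound preincubation.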
* marks the source's active call; other numbers are inactive results; ? = inconclusive; nt = not tested or not shown; [ ] = dose if it differs, or a comment. Most compounds without a hit are left out; they make up all but 15% or so of the library. The call rests on the fitted dose curve; in most records, active means well fitted curve in the direction sought with a large enough effect; inconclusive means small, poorly fitted or top-dose-only effect, or another doubt; inactive means no such curve, though single readings can be large; an effect the other way counts as inactive or inconclusive. On the % scale 0 is the no-effect control and ±100 the full control effect; potency means the concentration at half of the fitted maximal effect.

SMILES	RORg inh	ELG1 DNA repair	TDP1 cell noCPT	TDP1 cell CPT	VP16 counter	12-LOX inh
O=C(COc1ccc2oc(-c3ccccc3)cc(=O)c2c1)NCc1ccco1	17.7%	?	29.1µM*	?	10.7%	nt
CC1(C)Cc2c(sc3nc(=S)[nH]c(N)c23)CO1	?	20.6%	nt	nt	17.8µM*	nt
O=C1NCCOCCN(C(=O)c2cccs2)[C@@H]2CCCC[C@H]12	nt	nt	nt	nt	nt	33.4%
Cc1cccc(CNC(=O)CCCN2C(=O)COc3ccc(C)cc32)c1	nt	nt	?	14.6µM*	nt	-10.8%
C=CCn1c(SCC(=O)NC(N)=O)nnc1-c1cc2c(s1)CCC(CC)C2 (centres undefined)	?	0.7%	?	-17.5%	-5.5%	0.9%
Cc1[nH]c2ccc3ccccc3c2c(=O)c1C/C=C/Cl	?	0.5%	-7.5%	-1.6%	8.5%	2.6%
COc1ccc(-c2nnc3n(CCc4ccccc4)c(=O)c4ccccc4n23)cc1OC	-38.2%	6.51µM*	23.1µM*	?	?	-18.4%
CC(C)(C)NC(=O)C(=O)NNC(=O)c1ccc(C(C)(C)C)cc1	8.91µM*	6.0%	?	?	?	-2.8%
CCOc1ccc(NC(=O)COc2ccc(C(C)C)cc2-n2cnnc2)cc1	nt	nt	nt	nt	nt	14.2%
CCC1CCCCN1C(=O)CCCOc1ccccc1 (centres undefined)	?	?	?	23.1µM*	3.4%	-6.4%
O=C(N1CCc2c(nc[nH]c2=O)C1)C1(S(=O)(=O)c2ccccc2)CC1	nt	nt	nt	nt	nt	18.6%
Cc1sc2ncnc(N3CCN(C(=O)c4ccco4)CC3)c2c1C	?	11.6µM*	20.6µM*	-19.2%	-20.3%	5.5%
CC(C(=O)OCC(=O)c1ccc([N+](=O)[O-])cc1)N1C(=O)C2C3CCC(C3)C2C1=O (centres undefined)	?	5.0%	?	16.4µM*	2.0%	-12.6%
Cc1ccc(SC(C)C(=O)NC2CCCC2)c(C)c1 (centres undefined)	nt	nt	nt	nt	nt	-2.6%
CCN1C(=O)[C@H]2[C@@H](c3ccc(-c4ccc(OC)cc4)c(OC)c3)N[C@@](Cc3ccccc3)(C(=O)OC)[C@H]2C1=O	nt	17.2%	?	?	nt	?
COc1ccc(NC(=O)Cn2c(=O)oc3cc(S(=O)(=O)N4CCCCC4C)ccc32)cc1 (centres undefined)	nt	nt	20.6µM*	18.4µM*	nt	-29.9%
Cc1ccc(NC(=O)C2CCN(C(=O)c3ncn4c3COC(c3ccc(F)cc3)C4)CC2)c(Cl)c1 (centres undefined)	nt	nt	nt	nt	nt	39.9%
CCOC(=O)N1CCN(S(=O)(=O)c2ccc3c(c2)OCC(=O)N3)CC1	10.0%	-4.0%	-29.1%	-24.3%	0.0%	19.0%
CN(Cc1ccccc1)Cc1nc2c(n1Cc1ccccc1)C(=O)N(Cc1cccc(Cl)c1)CCN2	nt	nt	nt	nt	nt	18.7%
Cc1ccc(/C=N/NC(=O)c2cccs2)cc1	nt	nt	nt	nt	nt	0.2%
CCc1noc(-c2cn(C3CCCN(C(=O)c4cc(C)cc(C)c4)C3)nn2)n1 (centres undefined)	nt	nt	nt	nt	nt	8.2%
CC(C)(CC(=O)O)CC(=O)N1Cc2[nH]cnc2C[C@H]1C(=O)NC1CCCCC1	nt	nt	nt	nt	nt	-2.6%[176 µM]
Cc1cc(=O)oc2cc(NC(=O)Cc3cccc(F)c3)ccc12	nt	nt	nt	nt	nt	-4.2%
CCOC(=O)c1c(NC(C)=O)sc2c1CCC(C=O)=C2Sc1ccccc1	?	?	6.51µM*	6.51µM*	?	?
Cc1nc2cc(NC(=O)CNC(=O)c3ccco3)ccc2o1	nt	nt	nt	nt	nt	-11.3%
COc1ccc(-c2cc(C(F)(F)F)nc(S(=O)(=O)CCCC(=O)Nc3cccc(O)c3)n2)cc1OC	10µM*	?	4.11µM*	3.66µM*	11.2µM*	-11.3%
